Screen size: about 310,000 compounds; about 14,000 (4.5%) showed an effect of 50% or more. Effects have a minus sign here. The entries come from a sample that favours strong results as a whole.
The molecules below were run against human ether-à-go-go-related gene (hERG) potassium channel (human, UniProt Q12809) (assay: primary screen, population patch clamp on CHO cells stably expressing hERG; higher = less effect of the substance).
Chain of human ether-à-go-go-related gene (hERG) potassium channel (Q12809 whole entry, looked up): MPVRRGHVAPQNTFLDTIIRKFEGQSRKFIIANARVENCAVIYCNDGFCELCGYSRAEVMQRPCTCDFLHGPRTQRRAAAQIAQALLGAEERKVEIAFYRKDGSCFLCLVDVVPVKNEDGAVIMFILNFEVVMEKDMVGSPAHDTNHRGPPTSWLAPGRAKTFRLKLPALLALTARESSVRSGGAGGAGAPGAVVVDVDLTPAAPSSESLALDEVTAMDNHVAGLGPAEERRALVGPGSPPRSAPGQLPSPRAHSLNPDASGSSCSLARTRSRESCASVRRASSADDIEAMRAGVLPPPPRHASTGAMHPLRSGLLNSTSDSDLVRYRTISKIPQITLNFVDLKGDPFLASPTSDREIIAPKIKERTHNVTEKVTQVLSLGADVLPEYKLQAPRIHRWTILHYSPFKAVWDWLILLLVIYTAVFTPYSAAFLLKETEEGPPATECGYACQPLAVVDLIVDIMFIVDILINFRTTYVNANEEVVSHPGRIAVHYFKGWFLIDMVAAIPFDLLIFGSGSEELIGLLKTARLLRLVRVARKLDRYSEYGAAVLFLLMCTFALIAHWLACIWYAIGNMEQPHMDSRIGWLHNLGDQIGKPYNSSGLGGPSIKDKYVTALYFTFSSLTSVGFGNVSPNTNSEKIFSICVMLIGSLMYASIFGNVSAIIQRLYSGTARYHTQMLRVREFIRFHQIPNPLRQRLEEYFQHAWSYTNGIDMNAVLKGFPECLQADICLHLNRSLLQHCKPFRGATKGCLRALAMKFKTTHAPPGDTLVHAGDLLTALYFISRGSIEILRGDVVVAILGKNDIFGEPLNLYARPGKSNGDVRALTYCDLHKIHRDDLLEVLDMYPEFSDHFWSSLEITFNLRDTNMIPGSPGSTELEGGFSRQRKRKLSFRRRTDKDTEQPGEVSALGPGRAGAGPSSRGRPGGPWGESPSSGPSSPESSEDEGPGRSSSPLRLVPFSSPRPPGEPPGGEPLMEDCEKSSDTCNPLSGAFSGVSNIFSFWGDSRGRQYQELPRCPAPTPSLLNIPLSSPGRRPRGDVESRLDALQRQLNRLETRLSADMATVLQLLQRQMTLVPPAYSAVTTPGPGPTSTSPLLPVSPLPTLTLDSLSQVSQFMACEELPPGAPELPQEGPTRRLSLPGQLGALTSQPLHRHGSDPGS
With `CCOC(=O)C1CCCN(C(=S)Nc2ccc(OC)cc2)C1` (centres unmarked) the “hERG current change (%, negative = inhibition) at 10uM” value was 5.25%.
`COc1cccc(NC(=O)CCc2nc(-c3ccccc3F)no2)c1` was tested, and the “hERG current change (%, negative = inhibition) at 10uM” value was -0.885%.
`Cc1c(Cc2ccccc2)c(NCCN(C)C)n2c(nc3ccccc32)c1C#N` was tested, and the “hERG current change (%, negative = inhibition) at 10uM” value was -32.4%.
For `COC(=O)c1sc2nc(CN3CCOCC3)nc(N3CCOCC3)c2c1C`, the “hERG current change (%, negative = inhibition) at 10uM” value was 1.53%.
With `O=C(NCCOCCOCCNC(=O)c1ccccc1)c1ccccc1` the “hERG current change (%, negative = inhibition) at 10uM” value was 12.7%.
In the case of `COc1ccc(C(CNC(=O)COc2ccc([N+](=O)[O-])cc2)N2CCCCC2)cc1` (centres unmarked), the “hERG current change (%, negative = inhibition) at 10uM” value is reported as -69.9%.
`COc1cc(/C=N/O)ccc1OCc1ccc([N+](=O)[O-])cc1` was tested, and the “hERG current change (%, negative = inhibition) at 10uM” value was -23.5%.
`COc1ccccc1-c1nnc(SCC(=O)NC2CCCCC2)o1` was tested, and the “hERG current change (%, negative = inhibition) at 10uM” value was -27.4%.
For `CCC(C)NC(=O)CCn1ccc2cc(S(=O)(=O)N3CCCC3)ccc21` (centres unmarked), the “hERG current change (%, negative = inhibition) at 10uM” value was 12.3%.
With `CCOc1ccc(NC(=O)CSc2nc3ccccc3c(=O)n2CCCC(=O)NCC2CCCO2)cc1` (centres unmarked) the “hERG current change (%, negative = inhibition) at 10uM” value was 3.34%.
`CC(C)(Oc1ccc(Cl)cc1)C(=O)NC1CCCCC1` was tested, and the “hERG current change (%, negative = inhibition) at 10uM” value was 0.43%.
For `CCOC(=O)N1CCC(N2CCCC(C(=O)c3cc(C)c(OC)c(C)c3)C2)CC1` (centres unmarked), the “hERG current change (%, negative = inhibition) at 10uM” value was -57.3%.
`Cc1nn(-c2ccccc2)c(C)c1/C=N/NC(=O)c1cc(C(C)(C)C)[nH]n1` was tested, and the “hERG current change (%, negative = inhibition) at 10uM” value was -9.72%.
For `CCOc1ccccc1C1CC(=O)NC(SCC(=O)Nc2nccs2)=C1C#N` (centres unmarked), the “hERG current change (%, negative = inhibition) at 10uM” value was -0.586%.
For `CN(C)CCNC(=O)c1ccc(CS(=O)(=O)c2ccc(Br)cc2)o1`, the “hERG current change (%, negative = inhibition) at 10uM” value was -3.14%.
`COc1ccc(S(=O)(=O)N2CCN(C/C=C/c3ccccc3)CC2)cc1NC(C)=O` was tested, and the “hERG current change (%, negative = inhibition) at 10uM” value was -77.9%.
In the case of `COc1ccc(S(=O)(=O)Nc2cc3c4c(c2)CC(=O)N4CCC3)cc1C`, the “hERG current change (%, negative = inhibition) at 10uM” value is reported as -4.48%.
`Cc1cccc(C)c1OCc1cc(C(=O)N2CCN3CCCC3C2)no1` (centres unmarked) was tested, and the “hERG current change (%, negative = inhibition) at 10uM” value was -19.5%.
For `FC(F)(F)c1nc(SCc2ccc(Cl)cc2Cl)n[nH]1`, the “hERG current change (%, negative = inhibition) at 10uM” value was -0.342%.
In the case of `Nc1cc(C(=O)N/N=C/c2cccc([N+](=O)[O-])c2)n[nH]c1=O`, the “hERG current change (%, negative = inhibition) at 10uM” value is reported as 7.18%.
For `O=C(NC(=S)N1CCN(c2ccc([N+](=O)[O-])cc2)CC1)c1ccccc1`, the “hERG current change (%, negative = inhibition) at 10uM” value was 0.58%.
In the case of `CCOc1cc(-c2noc(CCC(=O)NCCc3ccccc3)n2)ccc1OC`, the “hERG current change (%, negative = inhibition) at 10uM” value is reported as 1.79%.
In the case of `COc1cc(CNC(=O)C2CC2)ccc1OCc1ccccc1`, the “hERG current change (%, negative = inhibition) at 10uM” value is reported as -11.8%.
For `Cc1oc(-c2ccccc2F)nc1CS(=O)CC(=O)NCc1ccccn1` (centres unmarked), the “hERG current change (%, negative = inhibition) at 10uM” value was -0.614%.
In the case of `CN(C)c1ccc(/C=N/n2c(C3CCCCC3)n[nH]c2=S)cc1`, the “hERG current change (%, negative = inhibition) at 10uM” value is reported as 20%.
With `CC(C)(C)c1ccc(C(=O)N2CCCN(c3ccc([N+](=O)[O-])cn3)CC2)cc1` the “hERG current change (%, negative = inhibition) at 10uM” value was -72.3%.
In the case of `CCCn1c(N2CCN(CC(=O)Nc3ccc4c(c3)OCCO4)CC2)nc2ccccc21.Cl`, the “hERG current change (%, negative = inhibition) at 10uM” value is reported as -60.4%.
For `CCSc1nc2c(c(=O)n1-c1ccc(F)cc1)SCC2`, the “hERG current change (%, negative = inhibition) at 10uM” value was -4.12%.
For `COc1ccc(N2CCN(C(=O)Cn3ncc4c([nH]c5ccccc54)c3=O)CC2)cc1`, the “hERG current change (%, negative = inhibition) at 10uM” value was 9.02%.
With `COc1ccc(C(CNC(=O)c2cccc(NS(=O)(=O)c3ccc(C)c(F)c3)c2)N(C)C)cc1` (centres unmarked) the “hERG current change (%, negative = inhibition) at 10uM” value was -62.6%.
`COc1ccc(N2CCC(CNC(=O)Nc3ccc(Cl)cc3)C2)cc1` (centres unmarked) was tested, and the “hERG current change (%, negative = inhibition) at 10uM” value was 11.5%.
`CN1CCN(S(=O)(=O)c2ccc3c(c2)C(C)(C)C(=O)N3C)CC1` was tested, and the “hERG current change (%, negative = inhibition) at 10uM” value was 14.3%.
For `CCCCn1c(C(C)NC(=O)CC)nc2ccccc21` (centres unmarked), the “hERG current change (%, negative = inhibition) at 10uM” value was -21.9%.
With `CCOC(=O)c1cc2c(=O)n3ccccc3nc2n(Cc2ccco2)c1=NC(=O)c1ccccc1OCC` the “hERG current change (%, negative = inhibition) at 10uM” value was -50%.
`C[C@H](NC(=O)[C@@H]1CSC2c3ccccc3C(=O)N21)C(=O)NC1CCCC1` (some centres unmarked) was tested, and the “hERG current change (%, negative = inhibition) at 10uM” value was 10.5%.
With `COc1cc2c(cc1OC)CN(c1ccc(F)cc1[N+](=O)[O-])CC2` the “hERG current change (%, negative = inhibition) at 10uM” value was -27.9%.
`COc1cccc(NC(=O)c2cnsn2)c1` was tested, and the “hERG current change (%, negative = inhibition) at 10uM” value was 3.19%.
In the case of `Fc1ccc(Cn2nnnc2C(c2ccc(Cl)cc2)N2CC=C(c3ccc(F)cc3)CC2)cc1` (centres unmarked), the “hERG current change (%, negative = inhibition) at 10uM” value is reported as 10.1%.
For `c1ccc(-c2nc3ccccc3s2)nc1`, the “hERG current change (%, negative = inhibition) at 10uM” value was 4.67%.
With `Cc1ccc(C(=O)OCC(=O)Nc2ncc(Cl)cc2Cl)cc1NC(=O)c1ccco1` the “hERG current change (%, negative = inhibition) at 10uM” value was -48.7%.
In the case of `COCCCn1c(C(=O)N2CC(C)OC(C)C2)cc2c(=O)n3ccccc3nc21` (centres unmarked), the “hERG current change (%, negative = inhibition) at 10uM” value is reported as -9.36%.
For `O=C(NCc1ccc(Cl)cc1)C1CCCN(c2ncnc3c2nc2n3CCCCC2)C1` (centres unmarked), the “hERG current change (%, negative = inhibition) at 10uM” value was -55.4%.
`CCOC(=O)c1cnc2c(cnn2C)c1NCCC(O)C(F)(F)F` (centres unmarked) was tested, and the “hERG current change (%, negative = inhibition) at 10uM” value was 0.469%.
In the case of `CN(Cc1ccccc1F)C(=O)CN1CCN(S(=O)(=O)c2ccc3c(c2)OCCCO3)CC1`, the “hERG current change (%, negative = inhibition) at 10uM” value is reported as -18.4%.
For `O=C1COc2ccc(C(=O)COC(=O)CNC(=O)C3CCCCC3)cc2N1`, the “hERG current change (%, negative = inhibition) at 10uM” value was -7.17%.
`O=C1c2ccc(Cl)cc2S(=O)(=O)c2cccc(C(=O)N3CCN(c4ccc(Cl)cn4)CC3)c21` was tested, and the “hERG current change (%, negative = inhibition) at 10uM” value was -39.9%.
With `COc1ccc(OCC(=O)N(Cc2cccs2)C2CCS(=O)(=O)C2)cc1` (centres unmarked) the “hERG current change (%, negative = inhibition) at 10uM” value was -6.75%.
With `CC1CCCN(C(=O)CSc2nnc3n(C4CCCC4)c(=O)c4ccccc4n23)C1` (centres unmarked) the “hERG current change (%, negative = inhibition) at 10uM” value was -62.7%.
In the case of `COc1ccc(C(=O)Nc2nc(CC(=O)NCCc3ccccc3OC)cs2)cc1`, the “hERG current change (%, negative = inhibition) at 10uM” value is reported as -6.94%.
`Cc1ccc(Cn2ncc3c(N4CCN(c5ccc(C)cc5)CC4)ncnc32)cc1` was tested, and the “hERG current change (%, negative = inhibition) at 10uM” value was 8.18%.
For `COc1cccc(CN(C(=O)c2cccc(OC)c2)C2CCS(=O)(=O)C2)c1` (centres unmarked), the “hERG current change (%, negative = inhibition) at 10uM” value was -7.02%.
In the case of `Cc1cc(C)nc(N(C#N)Cc2cccc3ccccc23)n1`, the “hERG current change (%, negative = inhibition) at 10uM” value is reported as 3.61%.
In the case of `CCCOc1ccc(N2C(=O)CC(N(CCc3ccc(OC)cc3)C(=O)c3cccc(F)c3)C2=O)cc1` (centres unmarked), the “hERG current change (%, negative = inhibition) at 10uM” value is reported as -8.44%.
`COc1cccc(Nc2nc(N)c([N+](=O)[O-])c(N3CCOCC3)n2)c1` was tested, and the “hERG current change (%, negative = inhibition) at 10uM” value was -14.2%.
In the case of `Cc1oc(-c2ccc(-c3ccccc3)cc2)nc1CN1CCN(CC(=O)N(C)C)CC1`, the “hERG current change (%, negative = inhibition) at 10uM” value is reported as -53%.
`Cc1ccn2cc(CNC(=O)c3ccc(Br)o3)nc2c1` was tested, and the “hERG current change (%, negative = inhibition) at 10uM” value was -38.6%.
In the case of `Cc1ccccc1NC1=NCC(C)S1` (centres unmarked), the “hERG current change (%, negative = inhibition) at 10uM” value is reported as -2.32%.
In the case of `O=C(CCNS(=O)(=O)/C=C/c1ccccc1)NCCc1c[nH]c2ccccc12`, the “hERG current change (%, negative = inhibition) at 10uM” value is reported as 3.88%.
With `Cl.Fc1ccc(C(c2nnnn2Cc2cccs2)N2CCN(C3CCCC3)CC2)cc1` (centres unmarked) the “hERG current change (%, negative = inhibition) at 10uM” value was -67.4%.

— article PMC4336329 (PLoS ONE, 2015)
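Note: peak tail current of the secondary pulse compared with the same well before compound.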
